{"source": "PubChem BioAssay AID1224860", "about": "(National Center for Advancing Translational Sciences (NCATS), 2016)", "note": "Results filed as inconclusive are left out. Unmarked numbers belong to inactive results. The source made the active and inactive calls. The call rests on the fitted dose curve; in most records, active means well fitted cell-killing curve with a large enough effect; inconclusive means small, poorly fitted or top-dose-only effect; inactive means flat fitted curve, though single readings scatter.", "data": [{"test": "Compound cytotoxicity measured by an ATP content assay as a counter-screen for lead compounds in human iPSC derived neural progenitor cells (hNPCs)", "settings": "human iPSC-derived NPC viability, ATP luminescence; series mostly up to 46.1 µM; activity, negative = cytotoxicity: at the top concentration", "how_it_was_run": "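hNPCs (human iPSC-derived) seeded 16–20 h, then exposed to compound for 6, 24 or 72 h at 37 C. ATP-content luminescence read after 10 min at room temperature; cytotoxicity expressed as percent inhibition of viability.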", "units": {"activity, negative = cytotoxicity": "%"}, "values": [{"molecule": "O=C(Nc1cc2cc[nH]c2cn1)c1ccccc1", "Potency": "0.346 µM (active)"}, {"molecule": "O=S(=O)(O)CCSSCCS(=O)(=O)O", "activity, negative = cytotoxicity": -10.7}, {"molecule": "CCCCCNC(=O)N1CCC(CN(Cc2ccc(Cl)cc2)Cc2ccc([N+](=O)[O-])s2)C1", "note": "(stereo not drawn)", "activity, negative = cytotoxicity": 1.44}, {"molecule": "CC(=O)Nc1ccc([C@H](C)C(=O)Nc2ncc(C(C)C)s2)cc1", "activity, negative = cytotoxicity": -9.01}, {"molecule": "O=C(O)Cc1ccc(-c2ccccc2)cc1", "activity, negative = cytotoxicity": 0.151}, {"molecule": "O=C(/C=C/c1ccc(O)cc1)c1ccc(O)cc1O", "activity, negative = cytotoxicity": -5.73}, {"molecule": "COc1ccc2nc(NC(=O)Nc3ccccc3)sc2c1", "Potency": "7.74 µM (active)"}, {"molecule": "CC1(C)Cc2c(sc(NC(=S)NC(=O)c3ccccc3)c2C(=O)O)CO1", "activity, negative = cytotoxicity": 2.96}, {"molecule": "Cc1ccc(O)c(N=Nc2ccccc2)n1", "Potency": "4.35 µM (active)"}, {"molecule": "CN(C)c1cc(NC(=O)CNC(C)(C)C)c(O)c2c1C[C@@H]1C[C@H]3[C@H](N(C)C)C(=O)C(C(N)=O)=C(O)[C@@]3(O)C(=O)C1=C2O", "activity, negative = cytotoxicity": -7.78}, {"molecule": "CCCS(=O)c1ccc2nc(NC(=O)OC)[nH]c2c1", "note": "(stereo not drawn)", "activity, negative = cytotoxicity": -9.42}, {"molecule": "Nc1ccc2c(c1)CN1C(=O)c3ccccc3C1=N2", "Potency": "6.73 µM (active)"}, {"molecule": "CN(C)CCCSc1ccccc1NC(=O)/C=C/c1ccccc1", "activity, negative = cytotoxicity": -14.6}, {"molecule": "CCOCCOC(=O)/C=C/c1ccc(OC)cc1", "activity, negative = cytotoxicity": 6.33}, {"molecule": "NC(N)=NN=C(/C=C/c1ccc([N+](=O)[O-])o1)/C=C/c1ccc([N+](=O)[O-])o1", "Potency": "1.95 µM (active)"}, {"molecule": "O=C(O)c1cc([N+](=O)[O-])ccc1NCCCc1ccccc1", "activity, negative = cytotoxicity": -8.18}, {"molecule": "COc1cc(NC(C)CCCN)c2ncccc2c1", "note": "(stereo not drawn)", "activity, negative = cytotoxicity": 5.35}, {"molecule": "CN(C)c1ccc2cc(C(=O)N[C@@H](CCCN=C(N)CCl)C(=O)NCc3ccccc3)ccc2c1", "activity, negative = cytotoxicity": -7.42}]}]}
